# From PubChem
# HT1080-NT tox: kills 2HG-producing HT-1080-NT fibrosarcoma cells; HT-1080-NT fibrosarcoma viability, CellTiter-Glo ATP luminescence, 48 h; Potency, µM (doses to about 46.1 µM), for inactives: at the highest dose activity, negative = less viability, hits mostly cytotoxic; actives 1.6% (n = 360,000);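 also: NT is the 2HG producing partner of a matched IDH1 knockdown line; potency is read from the fitted curve at half-maximal effect; 0% = DMSO-treated cells and -100% = media-only wells without cells; nearly all actives have a fitted effect of over 55% in size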
#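 Compounds were tested in concentration-response format on HT-1080-NT cells for 48 hours at 37 degrees C. Cell viability came from CellTiter-Glo luminescence; curves were classified by r2, response magnitude and activity.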
# IL-1B inflam inh: inflammasome signaling inhibition, IL-1 beta readout. activity change, % at 57.5 µM. actives 4.7% (n = 360,000). THP-1 LPS/ATP IL-1B secretion, AlphaLISA, 16 h; stronger effect = lower value; in the data active = activity change below about -50%; inconclusive = mostly about -30% to -49%
#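 THP-1 cells pretreated 1 hr with compounds (up to 57.5 uM final), then stimulated with LPS (250 ng/mL final) plus ATP (1.25 mM final); secreted IL-1B measured by AlphaLISA after 16 hr, decreased signal indicating inhibition.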
# ALOX12 inh: blocks human arachidonate 12S-lipoxygenase; P18054; purified 12hLO, xylenol orange hydroperoxide absorbance; Potency, µM (series often up to 108 µM), for inactives: at the highest dose activity change, negative = inhibition, usual class: inhibitors; actives 1.1% (n = 580,000); AID 1671190; also: potency is read from the fitted curve at half-maximal effect
# Target sequence (P18054 whole entry, looked up): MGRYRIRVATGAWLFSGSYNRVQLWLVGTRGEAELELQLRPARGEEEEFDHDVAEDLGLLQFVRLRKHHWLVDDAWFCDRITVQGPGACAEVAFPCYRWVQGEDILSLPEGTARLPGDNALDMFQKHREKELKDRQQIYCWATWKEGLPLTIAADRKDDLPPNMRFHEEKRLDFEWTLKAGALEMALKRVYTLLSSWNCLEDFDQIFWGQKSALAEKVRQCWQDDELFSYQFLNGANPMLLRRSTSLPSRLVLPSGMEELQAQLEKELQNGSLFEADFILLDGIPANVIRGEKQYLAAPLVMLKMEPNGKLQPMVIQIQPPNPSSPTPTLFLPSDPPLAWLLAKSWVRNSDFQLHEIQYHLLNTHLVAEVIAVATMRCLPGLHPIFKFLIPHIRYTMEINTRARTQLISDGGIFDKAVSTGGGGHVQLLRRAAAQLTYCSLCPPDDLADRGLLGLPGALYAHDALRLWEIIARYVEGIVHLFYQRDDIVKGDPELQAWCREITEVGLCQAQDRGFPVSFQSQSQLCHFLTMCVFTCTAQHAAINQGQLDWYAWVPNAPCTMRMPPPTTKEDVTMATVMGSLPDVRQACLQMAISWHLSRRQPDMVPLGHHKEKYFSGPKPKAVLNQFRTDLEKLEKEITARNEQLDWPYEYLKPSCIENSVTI
#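 Hydroperoxide product was detected by ferrous iron/xylenol orange as the 573 to 405 nm absorbance ratio. Arachidonic acid at 40 uM (final) was turned over for 30 min at room temperature by 150 nM human 12hLO, pH 7.0 Hepes buffer, after 15 min compound preincubation.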
# DT40 TDP1 no CPT: qHTS for Inhibitors of human tyrosyl-DNA phosphodiesterase 1 (TDP1): qHTS in cells in absence of CPT; AID 686978, 2013; Potency, µM (doses to about 46.2 µM), inactives show at the top dose activity change, negative = growth inhibition, actives largely listed as inhibitors; DT40 Tdp1-/- hTDP1 cells, no CPT, ATP luminescence, 48 h; actives 15% (n = 420,000); also: potency is read from the fitted curve at half-maximal effect; nearly all actives have a fitted effect of over 55% in size
#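 Readout: luminescence from CellTiter-Glo after 30 min in the dark at RT. Cells: DT40 Tdp1-/- with stable hTDP1, 400/well. Exposure: compounds alone, ≥48 hr, 37 °C.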
# DT40 TDP1 CPT: growth inhibition of DT40 Tdp1-/-;hTDP1 cells with camptothecin (screen for TDP1 inhibitors); chicken DT40 Tdp1-/-;hTDP1 cells + 20 nM CPT, ATP luminescence, 48 h; Potency, µM (highest dose often 46.2 µM), without a hit: at the highest dose activity change, negative = growth inhibition, usual class: inhibitors; actives 12% (n = 420,000); also: potency is read from the fitted curve at half-maximal effect; nearly all actives have a fitted effect of over 55% in size
#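 Chicken DT40 Tdp1-/- cells complemented with human TDP1, 400 cells/well, exposed to compounds plus 20 nM camptothecin for at least 48 h at 37 C; viability read as ATP content by CellTiter-Glo luminescence.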
# HT1080 IDH1KD tx: toxicity to HT-1080 IDH1 knockdown cells (counter line); actives 2% (n = 360,000); Potency, µM (highest dose often 46.1 µM), for inactives: top-dose activity, negative = toxicity, usual class: cytotoxic; HT-1080 IDH1 knockdown viability, ATP luminescence, 48 h;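 also: potency is read from the fitted curve at half-maximal effect; 0% = DMSO wells and -100% = cell-free medium wells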
#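 Assay cells: HT-1080 with IDH1 knockdown, 750 per well, RPMI/5% FBS. Exposure: 48 h at 37 °C following 2 h pre-incubation. Read: CellTiter-Glo luminescence; fitted concentration-response, curve class assigned.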
# Starred values were filed as active, the others as inactive; ? = inconclusive; / = no result given; [ ] = dose if it differs, or a comment. Only a selection was taken, and hits are over-represented in it overall. Unless noted, calls follow the shape of the dose curve; as a rule, active = well fitted curve in the direction sought with a large enough effect; inconclusive = small, poorly fitted or top-dose-only effect, or another doubt; inactive = no such curve, though single readings can be large; an effect the other way counts as inactive or inconclusive. Unless noted, % is scaled to controls: 0 for no effect and ±100 for the full control effect.
SMILES,HT1080-NT tox,IL-1B inflam inh,ALOX12 inh,DT40 TDP1 no CPT,DT40 TDP1 CPT,HT1080 IDH1KD tx
CC1(c2ccccc2)N(Cc2cccnc2)C(=O)OC12CCN(C(=O)c1ccc(Oc3ccccc3)cc1)CC2 (stereo not drawn),/,/,15%,/,/,/
COC(=O)c1ccc(C(C(=O)NC2CCCCC2)N(CCc2ccccc2)C(=O)Cc2cccs2)cc1 (stereo not drawn),8%,19,-28%,6.5µM*,5.2µM*,21%
COc1cccc(CCC(=O)N2CCC(c3n[nH]c(=O)n3-c3ccccc3)CC2)c1,/,/,-16%,/,/,/
FC(F)(F)c1cc(Cl)c2nnc(SCc3cccc(Br)c3)n2c1,/,/,25%,/,/,/
Cc1c(CCCN)c2ccccc2n1Cc1ccccc1,?,-71*,-20%,16µM*,?,21µM*
Cc1cc(C(C)(C)c2ccc(OC(=O)c3ccccc3F)c(C)c2)ccc1OC(=O)c1ccccc1F,/,/,8%,/,/,/
CCOc1ccc(N(Cc2ccc(OC)c(OC)c2)C(=O)c2ccco2)cc1,-11%,6,-3%,18µM*,?,-1%
CC(C)C(C#CCN1CCCCC1)(c1ccccc1)c1ccccc1,/,/,20µM*,/,/,/
Cc1ccc(NC(=O)CN2C(=O)NC3(CCCCC3)C2=O)cc1Cl,/,/,17%,/,/,/
Cc1ccc(Cn2cnc3ccccc32)cc1C,-8%,3,3%,16µM*,13µM*,-30%
CC(C)COC(=O)N1CCCCC1c1cc(C(=O)NCc2ccc(F)cc2)no1 (stereo not drawn),-6%,-12,-19%,21µM*,?,-20%
COc1ccc(-c2cc(N3CCCN(C(=O)c4cccc(Cl)c4)CC3)n[nH]2)cc1,/,/,45%,/,/,/
O=C(CCc1nc(CSc2n[nH]c(-c3ccccc3)n2)no1)Nc1ccc2ccccc2c1,/,/,4%,/,/,/
Cc1ccc(CNC(=O)Cc2ccc(Br)cc2)cc1,23µM*,31,22%,7.3µM*,9.2µM*,8.2µM*
COc1ccc(CCNS(=O)(=O)c2cccc(C(=O)O)c2)cc1OC,8%,13,?,16µM*,21µM*,8%
O=C(N[C@H]1CCN2C(=O)c3cc(-c4ccsc4)ccc3NC(=O)[C@H]12)c1cnccn1,/,/,7%[176 µM],/,/,/
COc1cc(C2CC(=O)c3c([nH]c(C(=O)OC4CCCC4)c3C)C2)cc(OC)c1OC (stereo not drawn),/,/,-17%,1.8µM*,1.6µM*,/
COc1ccc(OCC(=O)N(Cc2cccs2)C2CCS(=O)(=O)C2)cc1 (stereo not drawn),3%,9,17%,1%,-2%,-3%
Cc1c(C(=O)N2CCOCC2)sc2nc(-c3ccccc3)cn12,8%,0,0%,-17%,1%,5%
COc1ccc(-c2nc(CSC(C)C(=O)NC(C)(C)C)co2)cc1 (stereo not drawn),/,/,7%,/,/,/
O=C(Nc1ccncn1)[C@@H]1C[C@@H](c2cccc(C(F)(F)F)c2)N(CC2CCOCC2)C1,/,/,-11%[176 µM],/,/,/
Cc1ccc(S(=O)(=O)N2CCC(Oc3ncccc3C(=O)N(C)C)C2)cc1F (stereo not drawn),/,/,33%,/,/,/
O=C(C1CCC(=O)N1Cc1ccccc1Cl)N1CCN(c2cccc(Cl)c2)CC1 (stereo not drawn),-14%,-2,398%,23µM*,23µM*,?
CC1=NN(c2nc3ccccc3[nH]2)C(=O)C1Cc1ccccc1 (stereo not drawn),2.1µM*,62,/,1.3µM*,1µM*,?
O=C(CN1C(=O)NC2(CCCCCC2)C1=O)Nc1ccc(OC(F)(F)F)cc1,-23%,-22,?,9.2µM*,15µM*,?
SMILES,HT1080-NT tox,IL-1B inflam inh,ALOX12 inh,DT40 TDP1 no CPT,DT40 TDP1 CPT,HT1080 IDH1KD tx
NC(=O)c1sc2nc(-c3ccco3)ccc2c1N,10%,-68*,?,-26%,-19%,13%
CC1CC(C)CN(C(=O)c2ccc(S(=O)(=O)N3CCCCC3)cc2)C1 (stereo not drawn),-2%,-7,-1%,-21%,-5%,-2%
CCC(CO)NS(=O)(=O)c1cc(Cl)ccc1Cl (stereo not drawn),/,/,-6%,/,/,/
CCN1C(SCC(=O)N2CCCC2)=NS(=O)(=O)c2ccccc21,/,/,-4%,/,/,/
Cc1ccc(Nc2nc(N)nc(CSc3nc(C)cc(C)n3)n2)cc1,-19%,-23,?,-23%,-14%,-6%
Cn1cc(-c2coc3c(C(=O)Nc4ccccc4)cccc23)cn1,-18%,-29,-19%,?,?,-9%
O=C(Nc1ccc(F)cc1)N1CCc2ccccc2C1,10%,-55*,-13%,?,-28%,-1%
CC(NC(=O)c1cc(-c2ccco2)nc2ccccc12)C(=O)NCc1ccccc1 (stereo not drawn),/,/,40µM*,/,/,/
CCOC(=O)C1CCCN(S(=O)(=O)c2ccc(Br)s2)C1 (stereo not drawn),4%,0,-12%,-14%,?,-4%
Cc1ccccc1-n1c(SCC(=O)Nc2ccccc2Cl)nc2n[nH]c(C)c2c1=N,?,-1,14%,18µM*,16µM*,?
COc1cc(C2c3[nH]c4ccccc4c3C[C@H]3C(=O)N(CCO)CC(=O)N23)cc(OC)c1OC (stereo partly drawn),-5%,39,6%,21µM*,?,?
CC(OC(=O)/C=C/c1ccc2ccccc2n1)C(=O)NC1(C#N)CCCCC1 (stereo not drawn),/,/,-21%,/,/,/
c1ccc(CNc2nc(-c3cccnc3)nc3ccccc23)cc1,-1%,-11,?,?,?,8%
Cc1cccc([N+](=O)[O-])c1NC(=O)CN(Cc1ccccc1)Cc1ccccc1,-12%,?,-9%,21µM*,26µM*,-10%
CC(=O)N/N=C/c1cc(C(C)(C)C)cc(/C=N/NC(C)=O)c1O,-27%,49,-13%,26µM*,-29%,?
